Results from PubChem BioAssay (NCATS).
Values joined by “and” are separate entries in the source; they are usually repeats but may differ in a detail not shown here. Equal values may be shown once. Records with an inconclusive call do not appear. Active and inactive are the calls of the source. Unless noted, calls follow the shape of the dose curve; as a rule, active = well fitted curve in the direction sought with a large enough effect; inconclusive = small, poorly fitted or top-dose-only effect, or another doubt; inactive = no such curve, though single readings can be large; an effect the other way counts as inactive or inconclusive.

Tests used:
[1] = Primary qHTS for small molecule stabilizers of the endoplasmic reticulum resident proteome: Secreted ER Calcium Modulated Protein (SERCaMP) assay (AID 1508630); as to activity change, negative = inhibition: % is scaled to controls: 0 for no effect and ±100 for the full control effect
Procedure, shortened: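 The SH-SY5Y reporter protocol was run at 3 concentrations up to 38.3 uM (primary) or 11 concentrations (follow-up): 16 h compound, 100 nM thapsigargin for 4 h, then extracellular luciferase luminescence.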

[2] = target: Cytochrome P450 2D6 (Homo sapiens) (UniProt P10635); assay: Cytochrome P450 family 2 subfamily D member 6 (CYP2D6) small molecule antagonists: luciferase biochemical (cell-free) qHTS assay (AID 1645840; active = well fitted curve in the direction sought with a large enough effect in the repeat runs; an effect the other way counts as inactive or inconclusive; also: nearly all actives have a fitted effect of over 55% in size; as to activity change, negative = inhibition: % is scaled to controls: 0 for no effect and ±100 for the full control effect)
Cytochrome P450 2D6 (Homo sapiens), sequence (P10635 whole entry, looked up): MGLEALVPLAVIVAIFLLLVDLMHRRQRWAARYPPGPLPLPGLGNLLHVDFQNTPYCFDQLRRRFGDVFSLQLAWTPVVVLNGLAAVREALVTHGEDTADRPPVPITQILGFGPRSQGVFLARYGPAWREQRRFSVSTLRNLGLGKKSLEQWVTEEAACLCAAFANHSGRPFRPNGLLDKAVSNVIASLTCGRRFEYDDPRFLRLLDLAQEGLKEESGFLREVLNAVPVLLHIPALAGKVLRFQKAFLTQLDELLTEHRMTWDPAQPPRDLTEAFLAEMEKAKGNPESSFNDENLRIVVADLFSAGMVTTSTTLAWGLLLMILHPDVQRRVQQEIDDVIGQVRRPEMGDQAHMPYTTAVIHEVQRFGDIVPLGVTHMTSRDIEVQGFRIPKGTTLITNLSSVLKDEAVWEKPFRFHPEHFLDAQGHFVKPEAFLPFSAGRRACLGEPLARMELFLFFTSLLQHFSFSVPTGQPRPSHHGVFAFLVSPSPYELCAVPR
Procedure, shortened: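 P450-Glo CYP2D6 system: proluciferin substrate converted by enzyme to luciferin, read by luminescence proportional to activity. Enzyme-substrate mix with compound 10 min at room temperature, then NADPH regeneration 1 h before detection reagent.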

[3] = Primary qHTS for inhibitors of nuclear receptor binding SET domain protein 2 (NSD2) in an isogenic RCH-ACV NSD2 p.E1099K mutant (9B) (AID 1645876); also: nearly all actives have a fitted effect of over 70% in size
[4] = Primary qHTS for inhibitors of nuclear receptor binding SET domain protein 2 (NSD2) in an RCH-ACV wild type WT cells (2C) (AID 1645877); also: nearly all actives have a fitted effect of over 70% in size
[5] = target: Cytochrome P450 2C9 (Homo sapiens) (UniProt P11712); assay: Cytochrome P450 family 2 subfamily C member 9 (CYP2C9) small molecule antagonists: luciferase biochemical (cell-free) qHTS assay (AID 1645842; active = well fitted curve in the direction sought with a large enough effect in the repeat runs; an effect the other way counts as inactive or inconclusive; also: nearly all actives have a fitted effect of over 55% in size; as to activity change, negative = inhibition: % is scaled to controls: 0 for no effect and ±100 for the full control effect)
Cytochrome P450 2C9 (Homo sapiens), sequence (P11712 whole entry, looked up): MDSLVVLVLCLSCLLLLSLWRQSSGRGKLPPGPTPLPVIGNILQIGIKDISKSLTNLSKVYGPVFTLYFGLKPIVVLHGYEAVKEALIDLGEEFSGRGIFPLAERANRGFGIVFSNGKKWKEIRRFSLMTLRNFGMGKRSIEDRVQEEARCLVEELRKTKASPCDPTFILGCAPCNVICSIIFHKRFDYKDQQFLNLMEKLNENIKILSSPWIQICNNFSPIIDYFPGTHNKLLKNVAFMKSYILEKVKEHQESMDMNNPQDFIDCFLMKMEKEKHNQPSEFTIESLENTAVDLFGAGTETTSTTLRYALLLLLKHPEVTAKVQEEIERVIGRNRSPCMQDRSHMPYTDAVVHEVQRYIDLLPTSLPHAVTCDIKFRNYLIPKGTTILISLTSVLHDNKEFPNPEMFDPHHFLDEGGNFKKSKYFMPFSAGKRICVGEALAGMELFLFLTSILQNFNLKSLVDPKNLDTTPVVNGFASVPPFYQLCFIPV
Procedure, shortened: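 P450-Glo CYP2C9 system: proluciferin substrate with enzyme in mix containing 0.4% BSA, 10 min at room temperature, then NADPH regeneration solution added and incubated 1 h at 37C. Detection reagent stopped reaction; luminescence read after 20 min as RLU.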

[6] = target: Catechol O-methyltransferase (Homo sapiens) (UniProt P21964); assay: Confirmatory Screen for Target Class Profiling of Small Molecule Inhibitors of Methyltransferases (AID 1745852; calls by dose curve; as to activity change, negative = inhibition: % is scaled to controls: 0 for no effect and ±100 for the full control effect); conditions: MTase-Glo luminescence, SAH detection, recombinant enzyme; measured here: COMT max response; stronger effect = lower value
Catechol O-methyltransferase (Homo sapiens), sequence (P21964 whole entry, looked up): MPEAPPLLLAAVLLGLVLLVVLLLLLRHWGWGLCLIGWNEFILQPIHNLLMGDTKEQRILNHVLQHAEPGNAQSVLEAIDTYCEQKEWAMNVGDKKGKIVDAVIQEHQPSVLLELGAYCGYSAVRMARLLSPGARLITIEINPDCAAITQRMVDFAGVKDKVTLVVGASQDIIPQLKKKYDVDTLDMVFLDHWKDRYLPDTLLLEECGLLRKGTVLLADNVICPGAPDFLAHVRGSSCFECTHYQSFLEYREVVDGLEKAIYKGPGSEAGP

[7] = target: Guanidinoacetate N-methyltransferase (Homo sapiens) (UniProt Q14353); assay: as above; conditions: MTase-Glo luminescence, SAH detection, recombinant enzyme; activity change, negative = inhibition: at 57.3 µM (top of the series) unless noted
Potency is read from the fitted curve at half-maximal effect.

| SMILES | Potency [1] | Potency [2] | Potency [3] | Potency [4] | Potency [5] | activity [6] | Potency [7] | activity change, negative = inhibition [7] |
| --- | --- | --- | --- | --- | --- | --- | --- | --- |
| CC[C@@H]1C(=O)N(C)c2cnc(Nc3ccc(C(=O)NC4CCC(N5CCN(CC6CC6)CC5)CC4)cc3OC)nc2N1C(C)C (stereo partly drawn) | inactive | inactive | 36.5 nM (active) and 16.3 nM (active) and 41.7 nM (active) | 36.5 nM (active) and 41.1 nM (active) and 37.2 nM (active) |  |  |  |  |
| Cn1cc(-c2ccncc2)c(-c2ccc(OCc3ccc4ccccc4n3)cc2)n1 | inactive | 7.56 µM (active) | 12.9 µM (active) | 14.5 µM (active) | 0.601 µM (active) |  |  |  |
| COc1cccc2c(NCc3ccccc3)nc(-n3c(N)nc4ccccc43)nc12 | inactive | 1.9 µM (active) | 8.33 µM (active) | 8.33 µM (active) | 6.74 µM (active) |  |  |  |
| CNC(=O)c1cc(Oc2ccc(NC(=O)Nc3cc(C(C)(C)C)nn3-c3ccc4ncccc4c3)c(F)c2)ccn1 | inactive | inactive | 3.65 µM (active) and 4.17 µM (active) | 7.28 µM (active) and 5.25 µM (active) |  |  |  |  |
| COC(=O)c1ccc2c(C(=Nc3ccc(N(C)C(=O)CN4CCN(C)CC4)cc3)c3ccccc3)c(O)[nH]c2c1 | inactive | inactive | 1.83 µM (active) and 2.63 µM (active) | 2.3 µM (active) and 3.32 µM (active) |  |  |  |  |
| CNC(=O)c1ccc(N2C(=S)N(c3cnc(C#N)c(C(F)(F)F)c3)C(=O)C23CCC3)cc1F | inactive | inactive | inactive | inactive |  |  |  |  |
| COc1c(N2C[C@@H]3CCCN[C@H]3C2)c(F)cc2c(=O)c(C(=O)O)cn(C3CC3)c12 | inactive | inactive | inactive | inactive |  |  |  |  |
| O=C(Cc1ccc(-c2ccc(OCCN3CCOCC3)cc2)cn1)NCc1ccccc1 | inactive | inactive | 459 nM (active) and 105 nM (active) | 258 nM (active) and 105 nM (active) |  |  |  |  |
| Nc1ncnc2c1c(-c1cccc(OCc3ccccc3)c1)cn2C1CC(CN2CCCC2)C1 (stereo not drawn) | inactive | 12 µM (active) | 11.8 µM (active) | 10.5 µM (active) | 16.9 µM (active) | -58.1% | 27.1 µM (active) |  |
| COc1cc(C(=O)N2CCC(N3CCN(C)CC3)CC2)ccc1Nc1ncc2c(n1)N(C)c1ccccc1C(=O)N2C | inactive | inactive | 1.15 µM (active) and 1.48 µM (active) | 1.45 µM (active) and 1.86 µM (active) |  |  |  |  |
| CCOc1ccccc1OCCNC(C)Cc1ccc(OC)c(S(N)(=O)=O)c1 (stereo not drawn) | inactive | 10.7 µM (active) | inactive | inactive | inactive |  |  |  |
| Cc1cc(Nc2nc(N[C@@H](C)c3ccc(F)cc3)c(C#N)cc2F)n[nH]1 | inactive | 26.8 µM (active) | 578 nM (active) and 934 nM (active) | 578 nM (active) and 742 nM (active) | 1.9 µM (active) | -4.92% |  | 0% |
| COc1ccc(C(=O)CC2(O)C(=O)Nc3c(Cl)ccc(Cl)c32)cc1 (stereo not drawn) | inactive | inactive | 2.58 µM (active) | 1.83 µM (active) |  |  |  |  |
| Nc1ccccc1NC(=O)c1ccc(CNc2nccc(-c3cccnc3)n2)cc1 | inactive | 4.77 µM (active) | 258 nM (active) and 590 nM (active) | 205 nM (active) and 590 nM (active) | 5.35 µM (active) | -14% |  | -1.06% |
| CC(C)(O)c1cc2nc(-c3cnc(N)nc3)nc(N3CCOCC3)c2s1 | inactive | inactive | 0.372 µM (active) | 0.372 µM (active) |  |  |  |  |
| Clc1cccc(-c2nnnn2Cc2cccnc2)c1Cl | inactive | inactive | inactive |  |  |  |  |  |
| COc1cc2nccc(Oc3ccc(NC(=O)C4(C(=O)Nc5ccc(F)cc5)CC4)cc3)c2cc1OC | inactive | inactive | 3.65 µM (active) and 5.25 µM (active) | 4.09 µM (active) and 4.68 µM (active) | 2.68 µM (active) |  |  |  |
| Cc1c(CN2CCN(S(C)(=O)=O)CC2)sc2c(N3CCOCC3)nc(-c3cnc(N)nc3)nc12 | inactive | inactive | 29 nM (active) and 74.2 nM (active) | 32.5 nM (active) and 118 nM (active) | 10.7 µM (active) | -10.4% |  | -5.48% |
| CC(C)c1cc(C(=O)N2Cc3ccc(CN4CCN(C)CC4)cc3C2)c(O)cc1O | inactive | inactive | 115 nM (active) and 148 nM (active) | 129 nM (active) and 166 nM (active) |  |  |  |  |
| c1ccc2c(CCNc3ccc(Nc4ccncc4)cc3)c[nH]c2c1 | inactive | 0.477 µM (active) | 728 nM (active) and 332 nM (active) | 578 nM (active) and 296 nM (active) |  |  |  |  |
| CC(=O)c1c(C)c2cnc(Nc3ccc(N4CCNCC4)cn3)nc2n(C2CCCC2)c1=O | 5.95 µM (active) | inactive | 1.48 µM (active) |  |  |  |  |  |
